# ± gives the standard deviation of the averaged measurements. Targets with the largest changes are over-represented here; the source holds about 6,200 in all.
# Compound: Nc1ncnc2c1ncn2[C@@H]1O[C@H](COP(=O)(O)OP(=O)(O)NP(=O)(O)O)[C@@H](O)[C@H]1O [adenylyl imidodiphosphate]
# Assay: NP40-soluble protein abundance relative to vehicle (solubility fold change) (ratio); higher = more soluble protein in presence of AMP-PNP
# In short: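 Each value is a fold change relative to the detergent-processed vehicle, calculated per replicate from vsn-normalised intensities. Jurkat crude lysate received eight concentrations (0.1 to 10 mM) for 10 min at room temperature and 3 min at 37 °C, then was solubilised in 0.8% NP40 with benzonase (60 min, 4 °C). The ultracentrifuged supernatant was TMT-labelled and run by LC-MS/MS in three independent experiments.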
# UniProt Q96MX3, sequence (Q96MX3 whole entry): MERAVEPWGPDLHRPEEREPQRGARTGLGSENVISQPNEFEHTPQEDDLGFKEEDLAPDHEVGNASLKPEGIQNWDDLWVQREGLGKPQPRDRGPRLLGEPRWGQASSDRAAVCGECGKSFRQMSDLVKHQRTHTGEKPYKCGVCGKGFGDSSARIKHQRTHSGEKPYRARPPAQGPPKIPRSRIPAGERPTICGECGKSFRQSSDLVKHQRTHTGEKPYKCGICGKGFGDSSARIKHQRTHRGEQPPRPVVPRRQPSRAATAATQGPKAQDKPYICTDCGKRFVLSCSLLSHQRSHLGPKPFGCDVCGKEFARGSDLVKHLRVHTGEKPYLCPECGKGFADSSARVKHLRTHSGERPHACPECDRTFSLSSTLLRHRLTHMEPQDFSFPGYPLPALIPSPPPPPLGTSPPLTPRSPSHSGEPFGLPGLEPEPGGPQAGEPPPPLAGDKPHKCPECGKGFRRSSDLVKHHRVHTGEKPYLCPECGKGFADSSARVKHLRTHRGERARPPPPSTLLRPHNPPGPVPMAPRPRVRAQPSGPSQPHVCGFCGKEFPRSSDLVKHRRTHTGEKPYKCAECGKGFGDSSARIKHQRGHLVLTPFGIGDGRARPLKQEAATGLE
# UniProt Q9BTC0, sequence (Q9BTC0 whole entry): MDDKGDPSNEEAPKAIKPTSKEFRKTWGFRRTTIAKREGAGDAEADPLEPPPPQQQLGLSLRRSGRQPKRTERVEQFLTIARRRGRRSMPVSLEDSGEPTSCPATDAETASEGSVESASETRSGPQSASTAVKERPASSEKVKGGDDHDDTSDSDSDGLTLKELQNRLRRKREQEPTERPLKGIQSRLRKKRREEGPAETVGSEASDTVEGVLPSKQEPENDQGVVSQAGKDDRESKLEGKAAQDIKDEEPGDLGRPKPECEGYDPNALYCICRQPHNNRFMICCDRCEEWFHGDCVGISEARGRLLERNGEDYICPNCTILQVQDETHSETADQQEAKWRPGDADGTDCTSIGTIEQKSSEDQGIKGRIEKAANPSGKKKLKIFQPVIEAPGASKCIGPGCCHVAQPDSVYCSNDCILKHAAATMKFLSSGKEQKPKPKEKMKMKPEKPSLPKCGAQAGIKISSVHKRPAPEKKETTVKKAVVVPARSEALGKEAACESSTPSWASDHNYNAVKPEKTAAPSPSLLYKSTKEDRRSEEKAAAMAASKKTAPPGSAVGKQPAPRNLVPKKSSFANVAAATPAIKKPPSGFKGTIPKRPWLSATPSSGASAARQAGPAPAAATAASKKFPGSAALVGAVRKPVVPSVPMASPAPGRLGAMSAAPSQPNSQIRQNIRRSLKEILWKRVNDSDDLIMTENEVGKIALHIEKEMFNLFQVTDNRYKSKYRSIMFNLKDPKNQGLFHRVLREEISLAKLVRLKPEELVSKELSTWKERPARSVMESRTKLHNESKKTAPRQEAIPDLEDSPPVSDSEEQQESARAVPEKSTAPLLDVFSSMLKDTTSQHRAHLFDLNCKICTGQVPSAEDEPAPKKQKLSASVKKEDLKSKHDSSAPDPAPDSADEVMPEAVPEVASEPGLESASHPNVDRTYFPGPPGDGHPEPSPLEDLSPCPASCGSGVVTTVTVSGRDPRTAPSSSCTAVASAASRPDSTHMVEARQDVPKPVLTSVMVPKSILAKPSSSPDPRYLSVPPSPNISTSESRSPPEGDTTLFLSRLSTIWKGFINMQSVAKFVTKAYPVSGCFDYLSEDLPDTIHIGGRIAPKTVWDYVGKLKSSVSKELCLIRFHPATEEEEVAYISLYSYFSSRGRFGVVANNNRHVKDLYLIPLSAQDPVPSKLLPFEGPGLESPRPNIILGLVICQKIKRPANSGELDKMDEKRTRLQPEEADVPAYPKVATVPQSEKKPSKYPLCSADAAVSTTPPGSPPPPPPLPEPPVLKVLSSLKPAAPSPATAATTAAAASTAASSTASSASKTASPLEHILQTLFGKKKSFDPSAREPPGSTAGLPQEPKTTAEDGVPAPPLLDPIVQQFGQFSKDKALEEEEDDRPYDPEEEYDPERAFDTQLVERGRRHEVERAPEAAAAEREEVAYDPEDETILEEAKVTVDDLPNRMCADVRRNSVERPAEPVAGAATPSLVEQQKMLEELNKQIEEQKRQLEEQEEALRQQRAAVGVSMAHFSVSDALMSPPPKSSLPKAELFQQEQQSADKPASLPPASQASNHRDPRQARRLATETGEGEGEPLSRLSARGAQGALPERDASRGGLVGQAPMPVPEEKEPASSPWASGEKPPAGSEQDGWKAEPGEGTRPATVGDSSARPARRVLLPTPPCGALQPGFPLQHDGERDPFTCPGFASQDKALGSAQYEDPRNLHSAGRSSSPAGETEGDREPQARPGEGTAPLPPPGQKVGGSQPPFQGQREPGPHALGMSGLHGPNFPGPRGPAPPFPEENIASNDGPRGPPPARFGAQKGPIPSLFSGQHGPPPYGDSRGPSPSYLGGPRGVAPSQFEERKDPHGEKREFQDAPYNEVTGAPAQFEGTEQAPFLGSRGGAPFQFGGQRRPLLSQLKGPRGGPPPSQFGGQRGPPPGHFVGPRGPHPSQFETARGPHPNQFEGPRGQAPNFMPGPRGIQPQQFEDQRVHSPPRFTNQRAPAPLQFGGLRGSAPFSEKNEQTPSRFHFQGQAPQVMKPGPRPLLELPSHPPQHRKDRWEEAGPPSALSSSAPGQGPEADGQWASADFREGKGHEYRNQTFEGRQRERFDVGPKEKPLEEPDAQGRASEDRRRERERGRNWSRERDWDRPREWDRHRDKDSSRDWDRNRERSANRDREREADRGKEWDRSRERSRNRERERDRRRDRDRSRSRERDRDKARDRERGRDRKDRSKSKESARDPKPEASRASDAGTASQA
# UniProt Q9C0B0, sequence (Q9C0B0 whole entry): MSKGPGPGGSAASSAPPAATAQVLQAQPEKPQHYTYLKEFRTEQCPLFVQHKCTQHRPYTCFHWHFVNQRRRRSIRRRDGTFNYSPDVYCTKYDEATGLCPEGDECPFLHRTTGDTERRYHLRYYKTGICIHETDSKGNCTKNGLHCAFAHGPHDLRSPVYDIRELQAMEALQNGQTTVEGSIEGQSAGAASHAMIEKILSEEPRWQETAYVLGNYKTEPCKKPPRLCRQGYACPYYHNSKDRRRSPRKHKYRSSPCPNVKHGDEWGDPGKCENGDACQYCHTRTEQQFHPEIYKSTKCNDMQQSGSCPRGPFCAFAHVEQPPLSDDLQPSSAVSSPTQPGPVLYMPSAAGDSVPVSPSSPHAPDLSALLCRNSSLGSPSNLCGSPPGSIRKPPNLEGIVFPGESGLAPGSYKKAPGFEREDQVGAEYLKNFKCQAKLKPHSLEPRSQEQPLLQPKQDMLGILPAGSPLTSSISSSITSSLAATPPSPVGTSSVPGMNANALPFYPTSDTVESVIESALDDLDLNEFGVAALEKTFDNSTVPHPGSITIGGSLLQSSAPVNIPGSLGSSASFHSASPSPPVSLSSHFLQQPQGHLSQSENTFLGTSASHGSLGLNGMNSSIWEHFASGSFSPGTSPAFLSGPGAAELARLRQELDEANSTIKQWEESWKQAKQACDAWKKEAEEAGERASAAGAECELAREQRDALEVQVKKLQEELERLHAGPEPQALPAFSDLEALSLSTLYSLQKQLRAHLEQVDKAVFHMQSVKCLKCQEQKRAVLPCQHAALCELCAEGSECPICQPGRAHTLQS
# UniProt Q99615, sequence (Q99615 whole entry): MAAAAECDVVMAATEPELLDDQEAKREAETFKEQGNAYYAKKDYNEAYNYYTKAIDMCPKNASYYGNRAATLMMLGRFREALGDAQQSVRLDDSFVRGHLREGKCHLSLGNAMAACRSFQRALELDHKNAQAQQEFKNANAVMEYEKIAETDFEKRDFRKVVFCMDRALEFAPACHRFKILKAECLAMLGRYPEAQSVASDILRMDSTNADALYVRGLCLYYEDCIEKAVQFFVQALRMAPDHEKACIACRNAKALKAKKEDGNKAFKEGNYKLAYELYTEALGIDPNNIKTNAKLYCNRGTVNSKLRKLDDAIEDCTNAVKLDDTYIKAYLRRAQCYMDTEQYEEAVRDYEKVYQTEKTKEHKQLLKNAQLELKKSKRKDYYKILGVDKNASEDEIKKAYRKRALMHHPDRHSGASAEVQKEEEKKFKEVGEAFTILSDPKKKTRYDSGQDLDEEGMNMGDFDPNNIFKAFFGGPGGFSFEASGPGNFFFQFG
# UniProt Q9GZR2, sequence (Q9GZR2 whole entry): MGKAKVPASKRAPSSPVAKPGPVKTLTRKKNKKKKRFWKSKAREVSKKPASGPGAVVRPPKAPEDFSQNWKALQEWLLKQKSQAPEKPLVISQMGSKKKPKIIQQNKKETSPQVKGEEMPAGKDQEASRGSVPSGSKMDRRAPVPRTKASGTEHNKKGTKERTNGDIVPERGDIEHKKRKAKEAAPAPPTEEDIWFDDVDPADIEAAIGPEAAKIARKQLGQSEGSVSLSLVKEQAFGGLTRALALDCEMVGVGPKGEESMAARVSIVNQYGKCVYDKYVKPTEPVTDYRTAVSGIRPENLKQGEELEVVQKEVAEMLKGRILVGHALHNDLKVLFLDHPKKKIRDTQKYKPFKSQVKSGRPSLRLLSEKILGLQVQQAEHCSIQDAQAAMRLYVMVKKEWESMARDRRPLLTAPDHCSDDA
# UniProt Q9HAB8, sequence (Q9HAB8 whole entry): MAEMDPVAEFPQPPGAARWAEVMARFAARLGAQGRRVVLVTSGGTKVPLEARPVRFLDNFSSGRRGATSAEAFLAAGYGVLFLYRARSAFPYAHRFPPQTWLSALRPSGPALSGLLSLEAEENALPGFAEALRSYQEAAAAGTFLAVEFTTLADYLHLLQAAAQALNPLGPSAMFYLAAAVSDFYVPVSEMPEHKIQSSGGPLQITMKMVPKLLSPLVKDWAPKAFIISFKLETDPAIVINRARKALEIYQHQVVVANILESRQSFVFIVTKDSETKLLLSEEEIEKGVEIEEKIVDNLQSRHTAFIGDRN
# UniProt Q9NRP0, sequence (Q9NRP0 whole entry): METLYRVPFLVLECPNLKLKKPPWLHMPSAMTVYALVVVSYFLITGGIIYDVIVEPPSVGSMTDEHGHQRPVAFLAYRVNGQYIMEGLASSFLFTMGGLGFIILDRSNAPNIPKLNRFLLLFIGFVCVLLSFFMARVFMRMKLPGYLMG
Target,NP40-soluble protein abundance (concentration: 1mM),NP40-soluble protein abundance (concentration: 2mM),NP40-soluble protein abundance (concentration: 4mM),NP40-soluble protein abundance (concentration: 6mM),NP40-soluble protein abundance (concentration: 8mM),NP40-soluble protein abundance (concentration: 10mM)
ACAT2 (UniProt Q9BWD1),0.987 ± 0.021,0.996 ± 0.038,0.931 ± 0.021,0.967 ± 0.017,0.951 ± 0.021,0.92 ± 0.02
UniProt Q9H6A9|Q9H6A9-2,1.01 ± 0.016,1.02 ± 0.027,0.98826 ± 0.00019,0.989 ± 0.028,0.9847 ± 0.0089,0.9795 ± 0.0059
MRPL9 (UniProt Q9BYD2),1.04 ± 0.13,0.967 ± 0.13,1.03 ± 0.075,0.982 ± 0.09,1.01 ± 0.072,0.972 ± 0.15
STUB1 (UniProt Q9UNE7),0.989 ± 0.017,1.02 ± 0.014,0.977 ± 0.018,0.9527 ± 0.0059,0.938 ± 0.018,0.927 ± 0.019
WDR3 (UniProt Q9UNX4),1.07 ± 0.015,1.09 ± 0.1,1.33 ± 0.039,1.55 ± 0.026,1.8 ± 0.064,1.78 ± 0.15
UniProt Q96T23|Q96T23-2,1.07 ± 0.026,1.21 ± 0.11,1.32 ± 0.061,1.53 ± 0.18,1.67 ± 0.21,1.93 ± 0.25
UniProt Q99571|Q99571-2|F6SFZ6,0.986 ± 0.019,0.959 ± 0.019,0.971 ± 0.019,1.014 ± 0.0026,1.012 ± 0.0075,1.01 ± 0.039
XPO7 (UniProt Q9UIA9),0.973 ± 0.036,0.932 ± 0.035,0.96 ± 0.019,0.958 ± 0.037,0.966 ± 0.015,0.939 ± 0.03
MECR (UniProt Q9BV79),1.04 ± 0.021,1.21 ± 0.051,1.07 ± 0.011,1.04 ± 0.024,1.048 ± 0.0045,1.05 ± 0.03
UniProt Q96L91|Q96L91-2|Q96L91-3|Q96L91-5,1.03 ± 0.036,1.09 ± 0.038,1.05 ± 0.028,1.05 ± 0.061,1.03 ± 0.057,1.1 ± 0.084
UNK (UniProt Q9C0B0),1.071 ± 0.0069,1.12 ± 0.056,1.11 ± 0.021,1.09 ± 0.072,1.1 ± 0.045,1.11 ± 0.033
UniProt Q9Y320|Q9Y320-2,0.936 ± 0.038,0.89 ± 0.056,0.918 ± 0.036,0.952 ± 0.048,0.962 ± 0.04,0.95 ± 0.039
DNAJC7 (UniProt Q99615),1.02 ± 0.012,1.05 ± 0.052,1.01 ± 0.015,1.03 ± 0.016,1.02 ± 0.013,1.04 ± 0.024
HECA (UniProt Q9UBI9),0.969 ± 0.029,1 ± 0.017,1.02 ± 0.049,1.034 ± 0.0078,1.06 ± 0.046,1.04 ± 0.024
UniProt Q9P0J0|Q9P0J0-2,0.912 ± 0.015,0.851 ± 0.095,0.89 ± 0.021,0.856 ± 0.017,0.877 ± 0.037,0.792 ± 0.047
WDR12 (UniProt Q9GZL7),0.997 ± 0.017,0.928 ± 0.082,0.979 ± 0.011,1 ± 0.028,0.999 ± 0.016,0.94 ± 0.033
UniProt Q9BPZ3|D6R9Y1,0.981 ± 0.02,1.01 ± 0.044,0.945 ± 0.028,0.966 ± 0.051,0.929 ± 0.014,0.9085 ± 0.0067
UniProt Q9Y4E8|Q9Y4E8-3,0.967 ± 0.013,0.963 ± 0.032,1.02 ± 0.041,1 ± 0.048,0.993 ± 0.065,1.01 ± 0.027
AASS (UniProt Q9UDR5),0.9781 ± 0.0043,0.935 ± 0.098,0.969 ± 0.035,0.947 ± 0.021,0.979 ± 0.01,0.939 ± 0.027
UniProt Q99828|Q99828-2,1.001 ± 0.0091,0.977 ± 0.03,0.993 ± 0.035,0.9794 ± 0.0058,0.949 ± 0.036,0.95 ± 0.025

Target,NP40-soluble protein abundance (concentration: 1mM),NP40-soluble protein abundance (concentration: 2mM),NP40-soluble protein abundance (concentration: 4mM),NP40-soluble protein abundance (concentration: 6mM),NP40-soluble protein abundance (concentration: 8mM),NP40-soluble protein abundance (concentration: 10mM)
UniProt Q9P1W8|Q9P1W8-2,0.9928 ± 0.0047,1.04 ± 0.041,1.02 ± 0.018,1.0109 ± 0.00039,1.0171 ± 0.00063,1.024 ± 0.0042
PNKP (UniProt Q96T60),1.02 ± 0.041,1.02 ± 0.054,1.1 ± 0.071,1.18 ± 0.021,1.23 ± 0.047,1.22 ± 0.079
UniProt Q9NXK8|Q9NXK8-2,1.018 ± 0.0035,1 ± 0.031,0.9901 ± 0.0047,0.9994 ± 0.008,1.005 ± 0.0022,0.998 ± 0.024
UniProt Q9UL63|C9J7E8|Q9UL63-2,0.984 ± 0.065,0.968 ± 0.061,0.994 ± 0.041,0.937 ± 0.085,0.934 ± 0.092,0.922 ± 0.12
CCDC86 (UniProt Q9H6F5),1.12 ± 0.025,1.17 ± 0.096,1.2 ± 0.017,1.25 ± 0.05,1.31 ± 0.084,1.4 ± 0.13
PARP12 (UniProt Q9H0J9),0.982 ± 0.046,0.946 ± 0.042,1.01 ± 0.022,0.991 ± 0.015,1.04 ± 0.029,1.01 ± 0.023
RBM27 (UniProt Q9P2N5),1.04 ± 0.021,1.15 ± 0.062,1.13 ± 0.05,1.24 ± 0.12,1.25 ± 0.11,1.34 ± 0.16
LSG1 (UniProt Q9H089),0.993 ± 0.019,0.975 ± 0.033,0.987 ± 0.017,0.926 ± 0.03,0.927 ± 0.034,0.924 ± 0.013
OSTC (UniProt Q9NRP0),1.02 ± 0.038,1.02 ± 0.025,1.03 ± 0.049,1.03 ± 0.022,1.039 ± 0.0094,1.04 ± 0.015
UniProt Q96P48|Q96P48-3,0.968 ± 0.022,0.896 ± 0.14,0.983 ± 0.07,0.903 ± 0.059,0.955 ± 0.066,0.882 ± 0.062
AMDHD2 (UniProt Q9Y303),0.968 ± 0.016,0.923 ± 0.048,0.949 ± 0.024,0.954 ± 0.024,0.948 ± 0.02,0.922 ± 0.033
DIDO1 (UniProt Q9BTC0),1.1 ± 0.035,1.18 ± 0.093,1.23 ± 0.043,1.28 ± 0.12,1.27 ± 0.12,1.36 ± 0.12
UniProt Q9UGJ1|Q9UGJ1-2|H3BPU4,1.01 ± 0.037,1.01 ± 0.024,1.04 ± 0.05,1 ± 0.028,1 ± 0.091,1.03 ± 0.08
UniProt Q9NUY8|Q9NUY8-2,0.961 ± 0.0094,0.999 ± 0.026,0.986 ± 0.014,1 ± 0.035,0.991 ± 0.027,1.01 ± 0.031
UniProt Q96T76|Q96T76-8|Q96T76-9,0.964 ± 0.013,0.929 ± 0.082,0.972 ± 0.032,0.987 ± 0.036,1.002 ± 0.0053,0.9354 ± 0.0075
ZNF48 (UniProt Q96MX3),1.015 ± 0.0097,1.062 ± 0.0052,1.05 ± 0.033,1.06 ± 0.028,1.06 ± 0.017,1.12 ± 0.059
NANS (UniProt Q9NR45),0.981 ± 0.015,0.932 ± 0.043,0.939 ± 0.011,0.954 ± 0.015,0.948 ± 0.036,0.918 ± 0.027
PFDN2 (UniProt Q9UHV9),1.05 ± 0.084,1.11 ± 0.11,0.986 ± 0.062,0.928 ± 0.1,0.85 ± 0.016,0.941 ± 0.083
UniProt Q96RG2|Q96RG2-2,0.9919 ± 0.0087,0.997 ± 0.048,1.02 ± 0.011,0.982 ± 0.021,1 ± 0.026,0.996 ± 0.024
MRPL53 (UniProt Q96EL3),0.987 ± 0.06,1.01 ± 0.023,0.986 ± 0.061,0.98 ± 0.045,1 ± 0.063,1 ± 0.066

Target,NP40-soluble protein abundance (concentration: 1mM),NP40-soluble protein abundance (concentration: 2mM),NP40-soluble protein abundance (concentration: 4mM),NP40-soluble protein abundance (concentration: 6mM),NP40-soluble protein abundance (concentration: 8mM),NP40-soluble protein abundance (concentration: 10mM)
CHMP6 (UniProt Q96FZ7),1.03 ± 0.028,1.05 ± 0.022,1.03 ± 0.038,1.01 ± 0.03,1.02 ± 0.032,0.964 ± 0.033
REXO4 (UniProt Q9GZR2),1.06 ± 0.047,1.09 ± 0.073,1.1 ± 0.038,1.17 ± 0.036,1.18 ± 0.039,1.21 ± 0.051
UniProt Q96K49|Q96K49-2,0.99 ± 0.013,1.01 ± 0.027,0.984 ± 0.026,0.9718 ± 0.005,0.9653 ± 0.0019,0.9716 ± 0.0066
UniProt Q9NZQ3|Q9NZQ3-3,1.04 ± 0.066,0.9853 ± 0.0064,1.03 ± 0.045,0.984 ± 0.029,1.02 ± 0.047,0.99 ± 0.014
UniProt Q9H0S4|Q9H0S4-2,0.994 ± 0.061,0.981 ± 0.022,1.11 ± 0.089,1.25 ± 0.12,1.39 ± 0.13,1.46 ± 0.14
PPCS (UniProt Q9HAB8),1.03 ± 0.033,0.981 ± 0.038,1.01 ± 0.028,1.03 ± 0.02,1.03 ± 0.026,1.04 ± 0.021
CISD1 (UniProt Q9NZ45),1 ± 0.047,1.04 ± 0.046,1 ± 0.04,0.992 ± 0.039,1.02 ± 0.0018,0.968 ± 0.051
UniProt Q9H0W9|Q9H0W9-2,0.99 ± 0.035,0.972 ± 0.036,0.973 ± 0.029,0.974 ± 0.012,0.949 ± 0.043,0.935 ± 0.037
RNF114 (UniProt Q9Y508),1.034 ± 0.0076,0.993 ± 0.021,1.03 ± 0.019,1.024 ± 0.0039,1.04 ± 0.018,1 ± 0.013
UniProt Q9BU76|Q9BU76-4,1.03 ± 0.04,1.04 ± 0.052,1 ± 0.067,1.01 ± 0.035,0.99 ± 0.031,0.989 ± 0.038
NOP58 (UniProt Q9Y2X3),1.11 ± 0.021,1.17 ± 0.013,1.17 ± 0.014,1.24 ± 0.054,1.32 ± 0.033,1.46 ± 0.057
UniProt Q9ULV4|Q9ULV4-2|Q9ULV4-3,1.07 ± 0.04,1.11 ± 0.056,1.12 ± 0.026,1.26 ± 0.015,1.33 ± 0.018,1.39 ± 0.037
UniProt Q9NYU2|Q9NYU2-2,0.9826 ± 0.0098,0.9 ± 0.12,0.955 ± 0.034,0.917 ± 0.031,0.936 ± 0.04,0.895 ± 0.036
UniProt Q96RP9|Q96RP9-2,0.99 ± 0.021,0.981 ± 0.031,0.989 ± 0.02,0.976 ± 0.01,0.972 ± 0.022,0.949 ± 0.029
SMARCD1 (UniProt Q96GM5),1.01 ± 0.085,0.97 ± 0.12,1.03 ± 0.11,1.01 ± 0.12,1.03 ± 0.12,1.01 ± 0.12
UniProt Q9ULE6,0.981 ± 0.025,0.96 ± 0.013,1.01 ± 0.02,0.959 ± 0.027,0.957 ± 0.016,0.944 ± 0.025
UniProt Q9UKT4|Q9UKT4-2,0.995 ± 0.029,1.03 ± 0.031,1.03 ± 0.072,1 ± 0.061,1.02 ± 0.092,1.02 ± 0.11
UniProt Q9GZY4,0.995 ± 0.024,0.939 ± 0.041,1.01 ± 0.022,0.977 ± 0.015,0.9936 ± 0.0057,1.01 ± 0.051
SORT1 (UniProt Q99523),0.99 ± 0.034,1.05 ± 0.089,0.995 ± 0.063,1.03 ± 0.055,1.03 ± 0.036,1.03 ± 0.047
YBX2 (UniProt Q9Y2T7),1.02 ± 0.029,1.06 ± 0.013,1.02 ± 0.018,1.01 ± 0.029,1.01 ± 0.036,1.038 ± 0.0094

# — the supplement of paper PMC6411743
